This is a sample that favours compounds with a hit; in the whole collection about 7.5% have one here.
Rab9 prom act: qHTS Assay for Rab9 Promoter Activators; Huh7 Rab9 promoter-luciferase reporter, luminescence, 24 h; 320,000 compounds, 2.8% hits; Potency, µM (highest dose often 9.22 µM), inactives show at the highest dose activation, negative = inhibition, usual class: activators; further: % of control where 0% means no effect; nearly all actives have a fitted effect of over 60% in size
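Huh7 cells stably carrying a Rab9 promoter-luciferase reporter, 1500 cells per well in OP-MEM I with 10% FBS, treated with compound 24 hours at 37C. Luciferase activity read by luminescence after 10 minutes with Amplite reagent.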
SMN2 splice up: qHTS Assay for Enhancers of SMN2 Splice Variant Expression. HEK293 SMN2-luciferase splicing reporter, luminescence, 30-36 h. Potency, µM (titrated, usually from 46.1 µM), inactives show at the highest dose activity change, positive = activation, actives largely listed as activators. 210,000 compounds, 2.8% hits; further: % of control where 0% means no effect; nearly all actives have a fitted effect of over 55% in size
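HEK293 cells carry an SMN2 minigene-luciferase reporter in which exon 7 inclusion puts luciferase in frame. Cells were seeded at 2000 cells/well, attached for 10-12 hours, then exposed to compounds for 30-36 hours at 37C before ONE-Glo luminescence.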
FLuc counter: qHTS profiling assay for firefly luciferase inhibitor/activator using purifed enzyme and Km concentrations of substrates (counterscreen for miR-21 project) | Potency, µM (series often up to 57.5 µM), for the others: top-dose activity change, negative = inhibition, actives largely listed as inhibitors | Luciferin 4-monooxygenase (Photinus pyralis), P08659 | 360,000 compounds, 6.9% hits | purified FLuc, Km substrates, luminescence inhibition;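 further: plate controls were vehicle for no effect and reference inhibitor for full effect; nearly all actives have a fitted effect of over 55% in size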
Target sequence (P08659 whole entry, looked up): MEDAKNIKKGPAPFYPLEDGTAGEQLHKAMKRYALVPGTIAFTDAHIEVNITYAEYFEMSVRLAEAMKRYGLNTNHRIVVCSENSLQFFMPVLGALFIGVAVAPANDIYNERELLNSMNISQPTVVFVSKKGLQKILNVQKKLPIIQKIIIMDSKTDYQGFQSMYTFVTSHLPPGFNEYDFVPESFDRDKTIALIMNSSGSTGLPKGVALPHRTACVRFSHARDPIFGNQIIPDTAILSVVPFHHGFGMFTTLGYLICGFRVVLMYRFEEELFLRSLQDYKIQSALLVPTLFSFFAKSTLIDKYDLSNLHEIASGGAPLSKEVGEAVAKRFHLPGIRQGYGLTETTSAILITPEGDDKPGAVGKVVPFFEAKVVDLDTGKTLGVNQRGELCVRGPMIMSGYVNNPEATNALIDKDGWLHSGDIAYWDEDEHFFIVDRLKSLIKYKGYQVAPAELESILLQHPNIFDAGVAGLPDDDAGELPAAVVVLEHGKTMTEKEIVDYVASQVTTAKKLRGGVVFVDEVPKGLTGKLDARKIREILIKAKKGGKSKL
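Purified P. pyralis luciferase (10nM final) with 10uM D-luciferin and 10uM ATP (Km levels) in 50mM Tris acetate pH 7.5, 10mM Mg acetate, 0.01% Tween-20, 0.05% BSA; qHTS 6-point titration, ~60 µM downward; luminescence read.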
Luc counter: Counterscreen for Luciferase (Kinase-Glo TM) Inhibition; Luciferin 4-monooxygenase (Photuris pensylvanica), Q27757; Potency, µM (top dose mostly 38.3 µM), for inactives: at the top dose activity change, negative = inhibition, actives largely listed as inhibitors; Kinase-Glo luciferase, ATP luminescence, 8 min; AID 1379, 2008; 200,000 compounds, 0.28% hits; further: on the % scale 0 is the no-effect control and ±100 the full control effect; nearly all actives have a fitted effect of over 60% in size
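Compounds were added to a substrate mix at pH 7.2 (50 mM imidazole, 10 uM ATP, within the enzyme's linear range), followed by Kinase-Glo detection reagent; luminescence was measured after 8 minutes at ambient temperature.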
NPC1 prom act: qHTS Assay for NPC1 Promoter Activators; Huh7 NPC1 promoter luciferase reporter, 24 h; Potency, µM (titrated, usually from 9.22 µM), without a hit: at the top dose activation, hits mostly activators; 320,000 compounds, 2.4% hits; further: % of control where 0% means no effect; nearly all actives have a fitted effect of over 60% in size
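Compounds in DMSO were transferred onto Huh7 NPC1-luciferase reporter cells pre-incubated 2 h; after 24 h at 37 °C, Amplite reagent was dispensed and luminescence recorded 10 min later.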
ELG1 genotoxic: qHTS screen for small molecules that induce genotoxicity in human embryonic kidney (HEK293T) cells expressing luciferase-tagged ELG1; HEK293T ELG1-luciferase reporter, luminescence, 16 h; Potency, µM (series often up to 46 µM), for the others: top-dose activity change, positive = activation, most hits filed as activators; 330,000 compounds, 1.3% hits; further: % of control where 0% means no effect; nearly all actives have a fitted effect of over 60% in size
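HEK293T cells expressing luciferase-tagged ELG1 were treated with compound or DMSO for 16 hr at 37°C. Luciferase activity was then read after 30 min with ONE-Glo at room temperature; rising signal flags genetic stress.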
* hit, by the source's call; ? = inconclusive; nt = no result given; [ ] = dose if it differs, or a comment. The call rests on the fitted dose curve; in most records, active means well fitted curve in the direction sought with a large enough effect; inconclusive means small, poorly fitted or top-dose-only effect, or another doubt; inactive means no such curve, though single readings can be large; an effect the other way counts as inactive or inconclusive. Potency means the concentration at half of the fitted maximal effect.

SMILES | Rab9 prom act | SMN2 splice up | FLuc counter | Luc counter | NPC1 prom act | ELG1 genotoxic
CCCCCCSC1=C(C#N)C(=O)NC2(CCCCC2)S1 | -2% | 19% | 24µM* | 1% | 3% | ?
N/C(=N\OC(=O)c1ccco1)c1cccnc1 | -2% | 7% | ? | -7% | 7% | ?
COc1ccc(-c2nc(SCC(=O)Nc3ccc4c(c3)OCCO4)c(-c3ccccc3)[nH]2)cc1 | nt | -22% | 6µM* | nt | nt | nt
Cc1ccc2scc(N3CCCC(C)C3)c(=O)c2c1 (stereo not given) | nt | nt | 0.76µM* | nt | nt | nt
CCc1ccc2nc(NC(=O)c3ccc(N4C(=O)CCC4=O)cc3)sc2c1 | 24% | nt | 8.5µM* | nt | 23% | 8%
Fc1ccc(/C=N/c2c(-c3ccc(F)cc3)nc3n2CCS3)cc1 | -7% | 7% | 1% | -3% | 0% | 2%
CCC/C=C(\CCC)C(NS(C)(=O)=O)c1ccccc1 (stereo not given) | nt | 0% | nt | -1% | nt | nt
O=C(CCSc1ccccn1)Nc1ccc(Br)cc1 | 3.5µM* | 14µM* | 12µM* | 0% | ? | ?
COc1cccc(C(=O)NCCn2ccc3ccccc32)c1 | 4µM* | 7.9µM* | 19µM* | 0% | 2.8µM* | ?
O=C(OCC(=O)N1CCCCC1)c1c[nH]c2ccccc12 | ? | nt | 17µM* | nt | 24% | ?
Cc1ccc(C(=O)NCc2ccco2)cc1S(=O)(=O)Nc1cccc(Cl)c1 | -2% | -4% | 1% | -2% | 0% | -6%
Cc1ccc(/C=N/NC(=O)c2nnn(-c3nonc3N)c2-c2cccs2)cc1 | 1% | nt | 9.5µM* | nt | -2% | 0%
C#CCn1c(S(=O)(=O)Cc2ccccc2Cl)nc(-c2ccccc2)c1-c1ccccc1 | -5% | 5.6µM* | 6% | 3% | -3% | -5%
CN(C)C(=O)COc1ccc2cc(-c3ccccc3)c(=O)oc2c1 | 2µM* | 18µM* | ? | -3% | 4µM* | ?
Cc1c(Cl)cccc1NC(=O)CN1C(=O)COc2ccc(S(=O)(=O)N3CCCCCC3)cc21 | nt | nt | 0% | nt | nt | nt
COc1cccc(OC)c1C(=O)Nc1cccc(C(=O)Nc2cccc(C(=O)O)c2)c1 | 7% | nt | 9.5µM* | nt | 7% | -2%
N#Cc1c(NC(=O)c2cnccn2)sc2c1CCCC2 | ? | 10µM* | 6µM* | -3% | 18% | ?
Cc1c2cnn(-c3ccccc3)c(=O)c2c(C)n1C(C)C(=O)Nc1ccccc1C(F)(F)F (stereo not given) | nt | -13% | -1% | nt | nt | nt
Brc1ccc(-c2cn3c(n2)CCc2ccc4cccnc4c2-3)cc1 | 4% | -14% | 13µM* | -1% | 13% | -5%
COc1ccc(C2=CC(=O)CC(C)(C)C2)cc1 | 17% | nt | -22% | nt | 1% | 7%
O=c1c2ccccc2nc(COc2ccccc2)n1/N=C/c1cc([N+](=O)[O-])ccc1O | 11% | -37% | 19µM* | -2% | 12% | 0%
O=c1[nH][nH]c(=S)n1-c1ccccc1C(F)(F)F | 1% | nt | ? | nt | 3% | 0%
CCNC(=S)N/N=C/c1cccc(/C=N/NC(=S)NCC)c1 | 14% | 3% | 2% | 1% | 9% | -1%
Cc1ccc(C)c(Cn2c3ccccc3c3cnn(CC(=O)NCCCN4CCOCC4)c(=O)c32)c1 | -3% | nt | -1% | nt | -11% | 0%
COc1cccc(CNC(=O)CN(c2cc(C)cc(C)c2)S(=O)(=O)c2c(C)noc2C)c1 | 3.5µM* | 11% | 3% | -5% | -1% | -10%
SMILES | Rab9 prom act | SMN2 splice up | FLuc counter | Luc counter | NPC1 prom act | ELG1 genotoxic
O=C(Nc1cc(S(=O)(=O)N2CCCC2)ccc1Cl)c1cc(F)c(F)c(F)c1F | nt | nt | nt | nt | nt | -1%
COc1ccc(/C(N)=N/OC(=O)Cc2cccs2)cc1OC | 6% | 23% | 24µM* | 1% | 11% | 12%
COc1ccc(-n2nc(C(=O)c3cccs3)cc(-c3nc4ccccc4[nH]3)c2=N)cc1 | 0% | ? | -1% | -1% | -6% | 23µM*
CC(=O)Nc1nc(-c2ccc([N+](=O)[O-])cc2)cs1 | ? | -19% | 1% | -2% | 18% | 2%
C/C(=N\NC(=O)c1cccc(S(=O)(=O)N2CCOCC2)c1)c1ccc(OCC(=O)N(C)C)cc1 | 0% | nt | 0% | nt | 0% | 1%
CCCCOc1cccc(/C=N/NC(=O)c2csc(C)c2C)c1 | 13% | -14% | 7.6µM* | 1% | 20% | -4%
CC(C)C(=O)Nc1ccc(NC(=O)c2cc3ccccc3o2)cc1 | 3%[1.84 µM] | ? | ? | -2% | 22% | ?
O=c1c(-c2ccc(F)cc2)coc2cc(O)ccc12 | 3.5µM* | 78% | 13µM* | ? | 3.2µM* | ?
COc1ccc(C(=O)O/N=C(\N)Cc2cccs2)cc1OC | 5% | nt | 5% | nt | 1% | 13%
O=C(N/N=C/c1cccc(O)c1)c1ccccc1O | 8% | nt | 1.5µM* | nt | 1% | ?
Oc1c(Br)cc(Br)cc1C=Nc1ccc2c(c1)OCCO2 | 4% | 0% | 24µM* | -10% | 1% | ?
Cc1ccn2c(C(=O)c3ccc(Cl)cc3)cnc2c1 | 1.4µM* | 22% | 2.1µM* | -10% | 3.5µM* | 1.2µM*
COc1ccc(-n2c(C)cc(/C=C3/SC(=O)N(CC(=O)N4CCOCC4)C3=O)c2C)cc1 | 24% | 4% | 1.7µM* | -3% | 14% | 3%
Cc1cc(-c2ccc(C)c(S(=O)(=O)NC(c3cccs3)C(C)C)c2)on1 (stereo not given) | nt | nt | -13% | nt | nt | nt
O=C(Nc1ccc(NC(=O)c2cccs2)c(Cl)c1)c1cccs1 | ? | nt | 17µM* | nt | ? | ?
O=C(Cn1cc2c(n1)CCCCC2)Nc1ccccc1Br | 26% | nt | -16% | nt | 12% | 3%
Cc1ccc(C(=O)Nc2ccc(-c3nc4ccccc4s3)c(O)c2)c(C)c1 | nt | nt | 0% | nt | nt | nt
Cc1c(-c2nc(-c3ccc(C(C)(C)C)cc3)no2)n(C)oc1=O | ? | nt | 11µM* | nt | ? | ?
O=C(NNC(=O)c1ccccc1Cl)c1ccncc1 | -7% | -2% | -9% | -1% | -2% | 0%
CN(C)S(=O)(=O)c1ccc(-c2csc(N/N=C/c3ccc(O)cc3)n2)cc1 | -34% | nt | 11µM* | nt | -20% | ?

High-throughput results: PubChem, National Center for Advancing Translational Sciences (NCATS)
